Rows were chosen to be rich in hits. Some 1.1% of all compounds tested hit in one or more screens of this group.
CatS block – inhibitors of human cathepsin S | P25774 | recombinant cathepsin S, AMC dipeptide fluorescence, pooled mixtures | inhibition, %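 (tested at 5 µM per compound within 10-compound mixtures)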 | 0.06% of 62,000 active; in the data active = inhibition above about 32%, passing the limit was not always enough; inconclusive = no clear call, values can overlap the other calls;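 note: 0% = enzyme without compound and 100% = blank without enzyme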
Target sequence (P25774 115-331 limits assumed): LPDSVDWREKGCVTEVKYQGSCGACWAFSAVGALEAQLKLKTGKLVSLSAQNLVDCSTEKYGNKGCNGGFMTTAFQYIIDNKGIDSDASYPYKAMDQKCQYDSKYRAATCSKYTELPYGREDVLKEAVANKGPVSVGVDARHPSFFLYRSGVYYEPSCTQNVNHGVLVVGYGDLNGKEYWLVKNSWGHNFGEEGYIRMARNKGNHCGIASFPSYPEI
CatB mix inh – human cathepsin B inhibition by mixtures | AID 488 | Purified cathepsin B, AMC dipeptide fluorescence, compound mixtures | 0.06% of 62,000 active | inhibition, %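 (ten-compound pools at 5 µM per compound and 50 µM total)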; in the data active = inhibition above about 22%, passing the limit was not always enough; inconclusive = no clear call, values can overlap the other calls;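 note: 0% = enzyme without compound and 100% = no enzyme blank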
CatB block – inhibitors of human cathepsin B; purified cathepsin B, fluorogenic substrate, fluorescence; inhibition, %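 (tested at 10 µM)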; 0.1% of 63,000 active; in the data active = inhibition above about 21%;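 note: 0% = enzyme with no compound and 100% = no enzyme blank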
SKBR3 24h inh – SK-BR-3 proliferation inhibitors | AID 847 | SK-BR-3 viability, CellTiter-Glo ATP luminescence, 24 h; hits give low values | viability, % at 10 µM | 0.47% of 41,000 active;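 active = viability at or below the median of all test compounds minus 3 SD, in both replicates if run twice, cut at about 45% in these data; inconclusive = duplicate replicates that disagree with each other; inactive = viability above that cutoff in every replicate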;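 note: 100% = median untreated cell wells and 0% = median positive control drug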
HER2 expr 66K – lowers expression of human Her2 kinase. P04626. SKBR-3 HER2 protein level, AlphaScreen, 18-24 h; hits give low values. HER2 level % of control, % at 10 µM. 0.69% of 65,000 active. AID 645;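 active = HER2 level under 5% of the carrier-only control; inconclusive = no clear call, values can overlap the other calls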;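 note: 100% = DMSO carrier and 0% = 500 nM PU-H71 HSP90 inhibitor; lower value means stronger loss of Her2 protein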
CatL block – blocks human cathepsin L protease activity | 0.17% of 58,000 active | inhibition, %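 (tested at 10 µM)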 | purified cathepsin L, fluorogenic substrate, fluorescence; in the data active = inhibition above about 45%;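 note: 0% = enzyme with no compound and 100% = no enzyme blank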
Target sequence (P07711 114-288 limits assumed): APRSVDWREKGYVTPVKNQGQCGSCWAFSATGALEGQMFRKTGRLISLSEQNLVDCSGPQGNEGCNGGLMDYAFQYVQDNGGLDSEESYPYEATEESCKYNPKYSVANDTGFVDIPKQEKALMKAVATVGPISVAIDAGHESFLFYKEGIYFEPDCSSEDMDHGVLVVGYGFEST
Target sequence (P07711 292-333 limits assumed): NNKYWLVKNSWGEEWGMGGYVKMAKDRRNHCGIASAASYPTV
* hit, by the source's call; ? = inconclusive; . = not tested or not shown.

SMILES	CatS block	CatB mix inh	CatB block	SKBR3 24h inh	HER2 expr 66K	CatL block
Fc1ccc(-c2nnc(-c3ccc(Cl)cc3Cl)o2)cc1	21	0	2	.	57	.
Cn1c(NCC(O)c2ccccc2)nc2c1c(=O)n(Cc1ccc(Cl)c(Cl)c1)c(=O)n2C (stereo unspecified)	.	.	2	83	49	29
CCOc1ccc(C(c2nnnn2Cc2ccccc2)N2CCN(C(=O)c3ccco3)CC2)cc1 (stereo unspecified)	11	9	10	41*	118	4
O=C(COc1ccc(Cl)cc1Cl)NC1CCSC1=O (stereo unspecified)	-5	0	3	74	74	31
CCOC(=O)C1CCCN(C(=O)COC(=O)C2=COCCO2)C1 (stereo unspecified)	-8	-1	4	.	91	7
CS(=O)(=O)N(CC(=O)N1CCCCC1)c1sc2c(c1C#N)CCCC2	7	-4	-2	.	130	13
O=C(CC1Oc2ccccc2NC1=O)NC1CC1 (stereo unspecified)	0	0	-4	.	106	.
c1ccc(-c2nc(NCc3cccnc3)c3oc4ccccc4c3n2)cc1	-1	0	-1	99	59	-14
COc1ccc(-c2cc(C(=O)Nc3cnn(Cc4ccccc4C)c3)no2)cc1OC	-1	-1	-1	90	88	-4
CC(=O)N1CCc2cc(Br)cc(S(=O)(=O)N3CCN(C(=O)c4ccco4)CC3)c21	-1	-2	-2	71	112	0
CC(C)c1ccc(S(=O)(=O)N2CCN(CC(=O)Nc3ccc4c(c3)OCO4)CC2)cc1	16	3	5	.	79	11
CC(C)n1c(N2CCN(CC(=O)NCc3cccs3)CC2)nc2ccccc21	-5	3	5	87	82	7
O=C(CC(SCCO)c1ccc(F)cc1)c1ccco1 (stereo unspecified)	11	5	4	100	20	.
CC1(C)Cc2c(c(N3CCOCC3)nc3snc(N)c23)CO1	.	.	-2	70	42	14
COc1ccc2oc(=O)c(-c3nnc(NCc4ccco4)s3)cc2c1	-8	3	-1	.	-11*	-16
Cc1cc(NC(=O)CNC(=O)C2CCCCC2)no1	1	5	5	.	-20*	4
COc1ccc([C@@H]2[C@H]3CN(C(C)=O)CC=C3C(C#N)=C(N)C2(C#N)C#N)c2ccccc12	-4	6	2	81	-0.8*	-1
COc1ccc(C2NC(=O)NC(O)(C(F)(F)F)C2C(=O)c2ccc(C)cc2)cc1 (stereo unspecified)	3	1	4	95	89	.
COC(=O)c1[nH]c2ccc(Br)cc2c1NC(=O)C(C)N1CCN(C2CCCCC2)CC1 (stereo unspecified)	-2	0	-2	85	-4.8*	-7
COc1ccc(-n2cnnc2SCC(=O)c2cc(C)n(Cc3cccs3)c2C)cc1	6	5	4	.	-21*	5
COc1ccccc1CNC(=O)CCn1c(=O)[nH]c2ccsc2c1=O	9	7	-2	87	.	3
CCN(CC)c1ccc2c(Cl)c(Br)c(=O)oc2c1	0	2	-2	?	-27*	-5
O=C(NCc1ccc2c(c1)OCO2)C1CCN(c2ncccn2)CC1	-2	1	0	76	113	-5
O=C(Cc1ccccc1)N1CCCC(c2nc(-c3cccs3)no2)C1 (stereo unspecified)	-10	4	3	41*	81	-11
O=C1CC(Sc2nnc(-c3ccccc3O)o2)C(=O)N1c1ccccc1 (stereo unspecified)	0	-9	-3	.	-13*	4
SMILES	CatS block	CatB mix inh	CatB block	SKBR3 24h inh	HER2 expr 66K	CatL block
CCOc1cc(-c2noc(-c3ccncc3)n2)cc(Br)c1OC	-1	-3	3	29*	96	-18
FC(F)(F)c1ccc(N2CCOCC2)c(Nc2nc3ccccc3n3cnnc23)c1	1	0	3	.	-16*	-14
CCN(CC)c1ccc2c(c1)oc(=O)c1c(Cl)cc(=O)oc12	-6	-1	.	.	-17*	-76
COc1ccc(CCNC(=O)NC(C(F)(F)F)C(F)(F)F)cc1OC	-9	5	1	94	87	7
COc1ccc(N2CCN(C(=O)c3ccc(CNc4c(N5CCOCC5)c(=O)c4=O)cc3)CC2)cc1	7	-4	2	.	57	10
C=CCN=C(NC#N)SCc1ccccc1Cl	-9	0	1	66	-4.6*	8
COc1ccccc1CN(Cc1cc2cc(C)ccc2[nH]c1=O)Cc1nnnn1CC1CCCO1 (stereo unspecified)	-2	2	3	37*	89	18
CC1CN(Cc2nc3c(c(=O)n(C)c(=O)n3C)n2CCc2ccccc2)CC(C)O1 (stereo unspecified)	-5	4	1	86	97	8
CCC(=O)N1CCN(c2ccc(NC(=O)c3cc4ccccc4o3)cc2Cl)CC1	-3	3	3	91	85	-7
Cc1nc2sc(C(c3ccco3)N3CCC(Cc4ccccc4)CC3)c(O)n2n1 (stereo unspecified)	-17	-1	-3	.	101	-7
CCOC(=O)c1c(NC(=O)CSc2nc3c(c(=O)n(C)c(=O)n3C)n2CC)sc(C)c1C	-6	-3	0	44*	16	2
CC(C)N1CCC2(CC1)N=C(c1ccc3c(c1)OCO3)CC(c1cc(Cl)ccc1O)N2 (stereo unspecified)	-4	5	0	.	-18*	-5
Clc1ccc(-c2nnc(-c3ccccc3)o2)c(Cl)c1	-14	-8	2	.	-26*	0
CC(O)c1cc2c(cc1NC(=O)c1cnn3c1NC(c1ccco1)CC3C(F)(F)F)OCO2 (stereo unspecified)	-4	-5	0	76	.	-11
Cc1ccc(C2NC(=O)c3c(sc4c3CCN(C)C4)N2)o1 (stereo unspecified)	-1	0	2	127	80	-17
COc1ccc(S(=O)(=O)N2CCN(CC(=O)Nc3cc(C(F)(F)F)ccc3Cl)CC2)cc1	4	5	0	.	31	2
CSc1nsc(SC)c1C(=O)N1CCN(S(=O)(=O)c2ccc(C)cc2)C1C (stereo unspecified)	2	0	6	44*	35	18
CC(=O)Nc1c(C(=O)c2ccccc2)oc2ccccc12	?	6	-2	104	86	104*
COc1ccc(-c2nnc(SCC(=O)c3cc(C)n(Cc4cccs4)c3C)o2)cc1	?	4	1	.	52	5
CC(=O)OC1(C(F)(F)F)Oc2ccccc2NC1=O (stereo unspecified)	22	61*	75*	74	76	85*
COC(=O)c1[nH]c2ccc(C)cc2c1NC(=O)C(C)N1CCN(C2CCCCC2)CC1 (stereo unspecified)	-9	2	-4	87	106	-8
COc1ccc(C(=O)CSc2nnc(CNC(=O)c3ccc(OC)c(OC)c3)n2C)cc1	0	2	7	103	132	2

Source: PubChem BioAssay (several laboratories)
